The source of these data is PubChem BioAssay (EPA / NIEHS).

One may read the AC50 as the midpoint of the concentration-response curve, whichever way the signal moves.

Molecules are shown by their SMILES. The source made the active and inactive calls. How the source made its calls: active means hit-call score of the fitted dose curve at least 0.9, where 1 is the maximum; inactive means score below 0.9.

Read-out in the test: TIMP1, TIMP1 (gene 7076)
As to the kind of experiment: LTEA_HepaRG_TIMP1: Life Technologies and Expression Analysis (LTEA) Assay for TIMP1 using HepaRG (AID 2283534).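 On outcome: TaqMan qRT-PCR signal normalized to ACTB GAPDH and POLR2A housekeeping genes.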 Conditions: mRNA level, 48 h; actives raise or lower the signal. Here is the method: LTEA_HepaRG is a cell based, multiplexed-readout assay that uses HepaRG, a human liver cell line, with measurements taken at 48 hours after chemical dosing on a 96-well plate.LTEA_HepaRG_TIMP1 is one of 102 assay component(s) measured in the LTEA HepaRG cell culture assay. It is a marker of Cell proliferation, survival, death.Data from the assay component LTEA_HepaRG_TIMP1 was analyzed into 1 endpoint. This assay endpoint, LTEA_HepaRG_TIMP1, was analyzed with bidirectional fitting relative to DMSO as the negative control and baseline of activity. Using a type of inducible reporter, measures of mRNA induction for gain or loss-of-signal activity can be used to understand regulation of transcription factor activity. To generalize the intended target to other relatable targets, this assay endpoint is annotated to the protease inhibitor intended target family, where the subfamily is metalloproteinase inhibitor.
A total of 1060 chemcials from the ToxCast library were tested in eight-point concentration-response experiments. Cell culture and cytotoxicity assays were conducted at Thermo Fisher Scientific's Custom Services facility (Madison, WI). A single lot of human HepaRG cells (Thermo Fisher Scientific, Frederick, MD) was used for the cell culture experiments. 96-well format collagen type I coated plates of human HepaRG cells were prepared using established methods. Briefly, cryopreserved HepaRG cells were thawed, plated at a density of approximately 100,000 cells/well in HepaRG Thaw, Plate, and General Purpose media (HPRG770, Thermo Fisher Scientific), and incubated for 48 hours. 0.5% DMSO was selected as vehicle control to balance the requisite need of DMSO in HepaRG cultures to maintain differentiation (for example, baseline metabolism, proportions of hepatocytes vs. cholangiocytes), while enabling further hepatic receptor pathway activation (for example, PXR and CAR) in response to chemical exposure. 48 hours after plating, the culture medium was replaced with HepaRG Serum-Free Incudtion Media. Cells were exposed to each test chemical in duplicate and maintained in CO2 incubators for another 48 hours. Chemical plates were thawed to room temperature and 200x concentrations of treatment groups were prepared. 8-point conentration-reponse curves were made with the highest exposure at 100 uM, followed by half-log dilutions, all in 0.5% DMSO. Each test plate contained variouse controls, induction positive controls (1mM phenobarbital), cytotoxicity positive controls ([…] aflatoxin B1), vehicle controls (0.5% DMSO), and total lysis controls (0.5% DMSO). Cell morphology images were taken using an Essen IncuCyte FLR automated microscope, with six 96-well plates imaged in about 24 minutes. Images were captured and exported and JPEG files. Spent culture media was transfered to black-well plates for the LDH assay, and remaining media was sorted at -80 C for later use. Cells were treated with RLT buffer and frozen until shipped for gene expression analysis. Total RNA was isolated from the cell suspension in 75 uL of Buffer RLT (Qiagen, Germantown, MD 20874) by Quintiles/Expression Analysis (Durham, NC) using a custom isolation procedure. Total RNA from each plate well was transferred to a preamplification plate. Fluidigm's 96.96 Dynamic ArrayTM (Fluidigm, Amsterdam, the Netherlands) technology was used for gene expression analyses by quantitative reverse transcription polymerase chain reaction (qRT-PCR, performed by Quintiles/Expression Analysis, Durham, NC)89. Standard TaqManTM Assays (Applied Biosystems/ThermoFisher Scientific, Foster City, CA) were used to assess the expression of 93 genes selected based on their selectivity and sensitivity to important hepatic receptors known to be modulated by environmental chemicals; importance in human hepatocyte functionality; and hepatotoxicity. […]
Take `C[Si]1(C)O[Si](C)(C)O[Si](C)(C)O[Si](C)(C)O1`: the outcome was inactive.

Regarding `CCOc1ccc2c(c1)C(C)=CC(C)(C)N2`, the call was inactive.

Consider `Cc1nc(C)nc(N2C[C@@H](C)N(c3ccnc([C@@H](C)O)n3)[C@@H](C)C2)n1`, for which the outcome was inactive.

`Oc1ccc2c(c1)OC[C@@H](N1CCC(O)(c3ccc(F)cc3)CC1)[C@H]2O`: the result was inactive.

`O=c1[nH]cc(F)c(=O)[nH]1`: the compound was classed as inactive.

Turning to `CC(C)c1ccc(C(=O)N=C(N)N)cc1S(C)(=O)=O`, the compound was classed as inactive.

Regarding `C=CCc1ccc(O)c(OC)c1`, the call was inactive.

`O=c1c(O)c(-c2ccc(O)c(O)c2)oc2cc(O)cc(O)c12`: the compound was classed as inactive.

With `CC(=O)C(C)=CC1C(C)=CCCC1(C)C` (stereo not given), the compound was called inactive.

For the compound `CC(CO)OC(C)CO` (stereo not given) (tested in a mixture with another compound), the compound was classed as inactive.

For `CCNc1cccc(C)c1`, the call was inactive.

On to `Cc1ccc(C)c(C)c1`, for which the result was inactive.

As to `CC(=O)Oc1ccccc1C(=O)O`, the call was inactive.

As to `O=C(N[C@@H](Cc1ccccc1)[C@@H](O)C(=O)N1C[C@@H](O)[C@@H](O)C1)c1cc2cc(Cl)ccc2[nH]1`, the compound was called inactive.

`c1cc(-c2ccncc2)ccn1`: the call was inactive.

With `CCOC(=O)CCC(=O)OCC`, the result was inactive.

Take `Cc1cccc([N+](=O)[O-])c1C`: the call was inactive.

In the case of `Nc1nc(N)c2nc(CNc3ccc(C(=O)N[C@@H](CCC(=O)O)C(=O)O)cc3)cnc2n1`, the call was inactive.

As for `CC(=O)OC/C=C(\C)CCC=C(C)C`, the outcome was inactive.

On to `CNCc1cc(F)ccc1Oc1ccc(Cl)c(Cl)c1`, for which the compound was called inactive.

On to `COc1ccc(C)cc1N`, for which the result was inactive.

Take `CCCCOC(=O)CCCCCCCCC(=O)OCCCC`: the result was inactive.

On to `C[C@]12C=CC(=O)C=C1CC[C@@H]1[C@@H]2C(=O)C[C@@]2(C)[C@H]1CC[C@]2(O)C(=O)CO`, for which the call was inactive.

For the compound `Nc1ccc2c(c1)C(=O)c1ccccc1C2=O`, the compound was classed as inactive.

With `Cc1c(C(=O)O)c(O)cc2c1C(=O)c1c(O)c([C@@H]3O[C@H](CO)[C@@H](O)[C@H](O)[C@H]3O)c(O)c(O)c1C2=O`, the call was inactive.

`COc1ccc(S(=O)(=O)N2C(=O)[C@@](c3ccccc3OC)(N3C[C@H](O)C[C@H]3C(=O)N(C)C)c3cc(Cl)ccc32)c(OC)c1`: the outcome was inactive.

Regarding `Oc1ccc2ccccc2c1N=Nc1ccccc1`, the AC50 is 10.1 µM (active).

As to `CN1CCCC1=O`, the outcome was inactive.

Regarding `CCc1c(C(=O)NN2CCCCC2)nn(-c2ccc(Cl)cc2Cl)c1-c1ccc(Br)cc1`, the concentration at half-maximal activity (AC50) is 86.5 µM (active).

For the compound `CN[C@H]1CC[C@@H](c2ccc(Cl)c(Cl)c2)c2ccc(S(N)(=O)=O)cc21`, the compound was called inactive.

Turning to `CCCCCCCCCCCCCCCCCC(=O)O`, the compound was called inactive.

With `CCCCN(CCCC)CCCC`, the compound was called inactive.

On to `COc1cc(C=O)ccc1O`, for which the compound was called inactive.

For the compound `Cc1ccccc1Cl`, the call was inactive.

For `CCOC(=O)C(C)(C)Oc1ccc(Cl)cc1`, the outcome was inactive.

As to `Nc1ccc(S(=O)(=O)c2ccc(N)cc2)cc1`, the call was inactive.

For `CC(=O)OCCOCCOCCOC(C)=O`, the compound was called inactive.

As to `Nc1ccccc1N`, the compound was called inactive.

Turning to `Cc1ccc(Cl)cc1`, the compound was classed as inactive.

Consider `CCCCCCOCCO`, for which the outcome was inactive.
